Shown are actives, neighbours in structure and some others; about 3.7% of the full set was active somewhere.
Kir21 block = inhibitors of mouse Kir2.1 inward-rectifier potassium channel. Inward rectifier potassium channel 2 (Mus musculus), P35561. 0.85% of 310,000 active. B-score at 10 µM. AID 1672, 2009. HEK293-Kir2.1, FluxOR thallium flux fluorescence; active compounds read low;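 active = fluorescence ratio B-score at or below minus 3 SD of library scores, with starting-brightness B-score within 2 SD, cut at about -4.2 in these data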;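 also: channel flux triggered by added potassium and thallium sulfate stimulus; B-score of peak minus minimum fluorescence over baseline after thallium stimulus; more negative B-score means stronger Kir2.1 block with less thallium influx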
CHT block = inhibitors of human choline transporter CHT. CHT-expressing cells, membrane potential dye, choline response; active compounds read low. B-score at 10 µM. 0.86% of 310,000 active. AID 488975, 2010;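 active = B-score over 3 SD under the library average, and starting fluorescence ratio not unusually high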;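 also: choline stimulus applied at its EC90 after an EC20 pre-addition; B-score computed on integrated fluorescence ratio after choline addition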
ANO1 block = TMEM16A chloride channel inhibitors, primary screen, cell-based, HTS. HEK293 TMEM16A/YFP iodide influx fluorescence, ionomycin. normalized B-score (activity score, 25-100; higher = stronger inhibition) at 10 µM. 1.2% of 310,000 active;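 active = ratio plate-corrected score three or more library SD toward inhibition, starting fluorescence score within five deviations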;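 also: score derived from kinetic fluorescence span divided by baseline fluorescence per well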
GPR7 antag = GPR7 receptor antagonists, primary screen, cell-based, fluorescence, single concentration; inhibition, % at 4.4 µM; 1.1% of 290,000 active; GPR7-expressing cells, fluorescence antagonist assay; in the data active = inhibition above about 16%, passing the limit was not always enough;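 also: cells stimulated with the agonist NPW; 0% = agonist with vehicle and 100% = vehicle without agonist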
Target sequence (P48145 whole entry, looked up): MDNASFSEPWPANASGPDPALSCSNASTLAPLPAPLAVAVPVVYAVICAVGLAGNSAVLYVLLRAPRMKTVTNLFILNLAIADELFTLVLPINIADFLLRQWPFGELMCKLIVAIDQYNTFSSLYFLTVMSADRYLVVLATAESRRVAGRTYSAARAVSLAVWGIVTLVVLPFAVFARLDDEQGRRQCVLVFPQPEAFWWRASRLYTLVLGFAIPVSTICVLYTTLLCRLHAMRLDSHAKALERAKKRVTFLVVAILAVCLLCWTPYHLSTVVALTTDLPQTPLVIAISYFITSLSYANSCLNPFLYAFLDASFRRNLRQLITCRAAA
ANO1 activ = TMEM16A chloride channel activators or potentiators, primary screen, cell-based, HTS. B-score at 10 µM. HEK293 TMEM16A/YFP-H148Q/I152L, iodide quench fluorescence; active compounds read low. 0.3% of 340,000 active;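 active = fluorescence-ratio B-score plate-corrected deviation score at least 3 library SD below zero, with starting fluorescence score within 5 deviations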;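 also: channel opened by trigger with iodide after compound preincubation; score built on the fluorescence ratio of max minus min over baseline; more negative score means more quench and so TMEM16A activation or potentiation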
CHT allo act = CHT positive allosteric modulators, primary screen, cell-based, membrane potential dye, choline EC20. High affinity choline transporter 1 (Homo sapiens), Q9GZV3. CHT-expressing cells; active compounds read high; LV-AA mutant CHT in HEK293 cells. B-score at 10 µM. 0.49% of 310,000 active. AID 488977, 2010;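 active = initial fluorescence not abnormally high and integrated response B-score, plate-corrected, over 3 SD above library mean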
GPR7 antag conf = GPR7 receptor antagonists, confirmation, cell-based, fluorescence, single concentration | shares compounds with GPR7 antag | GPR7-expressing cells, calcium fluorescence antagonist mode | inhibition, % at 4.4 µM | 52% of 2,400 active | AID 1952, 2009; in the data active = inhibition above about 24%;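 also: stimulated with the GPR7 agonist NPW; 0% = agonist plus vehicle and 100% = vehicle alone without agonist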
MCHR1 antag = MCHR1 antagonists in cells, counter-screen for GPR7 antagonist project, cell-based, fluorescence, human | inhibition, % at 4.4 µM | shares compounds with GPR7 antag | AID 2148, 2009 | 62% of 2,400 active | MCHR1-expressing cells, fluorescence antagonist assay; in the data active = inhibition above about 22%;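 also: 0% = vehicle with agonist and 100% = vehicle without agonist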
CHT block conf = CHT inhibitors, confirmation, cell-based, membrane potential dye, duplicate; shares compounds with CHT block; CHT-expressing cells, choline membrane potential dye; LV-to-AA substituted CHT, HEK293 cells; CHT activity remaining % of control (active compounds read low), % at 10 µM; AID 493221, 2011; 70% of 2,400 active;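 active = choline transporter activity left, mean of duplicates at 10 µM, below buffer-only control mean minus 3 SD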;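 also: depolarization triggered by choline at its EC90 following an EC20 pre-addition; 0% = hemicholinium-3 full block and 100% = buffer-only control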
HEK293 CHT ctr = membrane potential effects in parental HEK293, counter-screen for CHT inhibitor project, cell-based, membrane potential dye. shares compounds with CHT block. membrane potential ratio readout (active if shifted either direction beyond buffer ±3SD; no single direction) at 10 µM. 4% of 2,400 active. AID 493222, 2011. choline response; active = decrease or increase beyond buffer ±3SD;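 also: parental cells lack the transporter so any hit is non-specific; ratio is peak minus trough fluorescence over baseline after EC90 choline challenge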
TMEM16A reconf = TMEM16A chloride channel inhibitors, confirmation, cell-based, re-confirmation; shares compounds with ANO1 block; HEK293 TMEM16A/YFP-H148Q, iodide quench fluorescence; ionomycin added to raise cell calcium; inhibition, % at 10 µM; 39% of 2,300 active;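 active = mean duplicate percent inhibition, scaled so buffer wells are 0 and the reference blocker 100, over three buffer SD above buffer mean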
HEK293 Ca mobil = calcium mobilization in TMEM16A/YFP HEK293 cells, confirmation, counter-screen for TMEM16A inhibitor project; shares compounds with ANO1 block; Fluo4 calcium mobilization; calcium response (% of ionomycin), % at 10 µM; 2% of 2,300 active; AID 652231, 2013;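 active = duplicate-averaged calcium signal over 20% of the ionomycin maximum, relative to buffer baseline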;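 also: each well's signal is peak minus trough fluorescence divided by its pre-addition baseline; 0% = buffer wells and 100% = ionomycin wells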
YFP-HEK293 quench = iodide YFP quench changes in parental YFP-HEK293, counter-screen for TMEM16A inhibitor project, cell-based. ionomycin. 2,300 tested, under 10 active. shares compounds with ANO1 block. YFP ratio F(max-min)/F0 at 10 µM;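 active = yellow fluorescent protein signal ratio exceeding the buffer control mean by over 5 SD of those controls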;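 also: ratio is mean of duplicate wells from kinetic YFP trace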
ClC-1 inh = ClC-1 chloride channel inhibition, selectivity assay for TMEM16A inhibitor project, cell-based, voltage-dependent ClC-1; shares compounds with ANO1 block; CHO ClC-1-YFP, iodide influx fluorescence quench; iodide control reads 0, buffer control 100; ratio percent, % at 10 µM; 2,300 tested, under 10 active; AID 652236, 2013;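 active = duplicate-mean ratio percent above the mean of iodide-only control wells, which defines zero, plus 5 of their SD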;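 also: higher percent means stronger block of ClC-1 iodide influx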
Active calls of the source: *.

`CN1/C(=C\C(=O)COc2ccc3c(c2)OCO3)C(C)(C)c2ccccc21` gave Kir21 block -0.19, CHT block inactive, ANO1 block inactive, GPR7 antag 27.5*, ANO1 activ inactive, CHT allo act inactive, GPR7 antag conf 12.2, MCHR1 antag 44.0*, TMEM16A reconf inactive, HEK293 Ca mobil inactive, YFP-HEK293 quench -0.727 and ClC-1 inh 4.5.
Screening c1ccc(C(Cc2nc(-c3ccncc3)no2)c2ccccc2)cc1 returned Kir21 block -1.85, CHT block inactive, ANO1 block 100*, GPR7 antag 50.5*, ANO1 activ inactive, CHT allo act inactive, GPR7 antag conf 53.6*, MCHR1 antag 44.7*, TMEM16A reconf 24.0%*, HEK293 Ca mobil inactive, YFP-HEK293 quench -0.993 and ClC-1 inh -19.5.
Screening COC(=O)c1cccc(NC(=O)Nc2ccc(Cl)cc2)c1 returned Kir21 block 0.5, CHT block inactive, ANO1 block inactive, GPR7 antag -8.1, ANO1 activ inactive and CHT allo act inactive.
`O=C(NCCCN1CCOCC1)c1ccc2c(c1)N(Cc1cccc(Cl)c1)C(=O)c1ccccc1S2=O` (stereo not given) gave Kir21 block 0.07, CHT block inactive, ANO1 block inactive, GPR7 antag 9.0, ANO1 activ inactive and CHT allo act inactive.
`Cc1ccc(NC(=O)CSc2ncnc3ccccc23)cc1S(=O)(=O)N1CCCCCC1` gave Kir21 block 1.37, CHT block inactive, ANO1 block 25*, GPR7 antag 24.3*, ANO1 activ inactive, CHT allo act inactive, GPR7 antag conf 52.8*, MCHR1 antag 70.9*, TMEM16A reconf 27.0%*, HEK293 Ca mobil inactive, YFP-HEK293 quench -1.17 and ClC-1 inh -16.0.
`O=C(Nc1ccc(S(=O)(=O)Nc2ccc(F)cc2)cc1)c1ccc(CN2CCOCC2)cc1` gave Kir21 block -0.03, CHT block inactive, ANO1 block 25*, GPR7 antag 29.6*, ANO1 activ inactive, CHT allo act inactive, GPR7 antag conf 66.2*, MCHR1 antag 76.7*, TMEM16A reconf 39.0%*, HEK293 Ca mobil inactive, YFP-HEK293 quench -0.903 and ClC-1 inh -15.0.
CCC(CO)Oc1cc(NC(=O)c2ccccc2Cl)c2ncn(C(C)C)c2c1 (stereo not given) was read as ANO1 activ inactive.
Screening O=C(NCCCN1CCCC1=O)c1c(O)nc2sccn2c1=O returned Kir21 block -0.06, CHT block inactive, ANO1 block inactive, ANO1 activ inactive and CHT allo act inactive.
`O=C(Nc1nc(-c2ccccc2)cs1)c1ccccc1NS(=O)(=O)c1ccc(F)cc1` gave Kir21 block -0.8, CHT block -7.95*, ANO1 block 100*, GPR7 antag 23.9*, ANO1 activ inactive, CHT allo act inactive, GPR7 antag conf 41.8*, MCHR1 antag 60.3*, CHT block conf 42.4%*, HEK293 CHT ctr inactive, TMEM16A reconf 78.0%*, HEK293 Ca mobil inactive, YFP-HEK293 quench -1.2 and ClC-1 inh -32.5.
`COc1ccc(CN2CCc3c([nH]c4ccccc34)C2)cc1Br` gave Kir21 block -4.35*, CHT block inactive, ANO1 block 100*, GPR7 antag 41.8*, ANO1 activ inactive, CHT allo act inactive, GPR7 antag conf 52.0*, MCHR1 antag 37.6*, TMEM16A reconf inactive, HEK293 Ca mobil inactive, YFP-HEK293 quench -0.996 and ClC-1 inh -4.0.
For Cc1c(C)n(Cc2ccccc2)c2ncnc(NCCN(C)C)c12 the results were Kir21 block -1.75, CHT block inactive, ANO1 block inactive, GPR7 antag -8.4, ANO1 activ inactive and CHT allo act inactive.
For CCc1ccc(CN(C)C(=O)c2cc(COc3cccc4cnccc34)on2)cc1 the results were Kir21 block 1.64, CHT block inactive, ANO1 block 100*, GPR7 antag 37.5*, ANO1 activ inactive, CHT allo act inactive, GPR7 antag conf 22.5, MCHR1 antag 45.8*, TMEM16A reconf 22.0%*, HEK293 Ca mobil inactive, YFP-HEK293 quench -1.26 and ClC-1 inh -22.0.
For COc1ccccc1N1CCN(C(=O)C2CCCN(c3ncnc4c3nc3n4CCCCC3)C2)CC1 (stereo not given) the results were Kir21 block 1.95, CHT block inactive, ANO1 block inactive, GPR7 antag 8.5, ANO1 activ inactive and CHT allo act inactive.

Source: PubChem BioAssay
